# Among all 68,000 compounds or so, about 2,700 (4%) showed an effect of 50% or more. Many of the other results were omitted from the sample, so strong results are more common in it than they were.
# Test system: Plasmodium berghei
# Assay: Screen against P. berghei liver stage (PbLuc), transformed with Luciferase, at 2uM
# Assay type: functional, HepG2
# Details: tested at 2 uM
row,SMILES,INHIBITION [%]
1,CN1CCN(C(=O)NCCc2ccc(F)cc2)[C@H]2CS(=O)(=O)C[C@H]21,50.59
2,COc1cccc(OC2CN(C(=O)c3ccnc(OC)c3)C2)c1,6.85
3,O=C(C[S+]([O-])Cc1cccc(F)c1)NC1CCCC1 (stereo unspecified),27.67
4,NC(=O)C(NC1CCN(CC2CCCCC2)CC1)c1ccc(F)cc1 (stereo unspecified),65.76
5,Cc1ncc2c(n1)CN(CC(=O)Nc1cc(C)on1)CC2,31.57
6,Cc1nn(C)c(C)c1C(=O)N1CCN(C(=O)CCC2CCCCC2)CC1,21.97
7,N#Cc1cnc2cc(F)cc(F)c2c1NC1CCN(CC(N)=O)CC1,-22.63
8,CCS(=O)(=O)N1C[C@H]2CN(c3cnn(C)c3)C(=O)[C@H]2C1,-33.15
9,Cn1cc(N2CCC(NC(=O)c3ccccc3F)C2=O)cn1 (stereo unspecified),63.1
10,CC1(C)CC1(C(=O)N1CC(c2cccnc2)C1)c1ccc(F)cc1 (stereo unspecified),41.05
11,O=C(CC1CCCC1)N1C[C@@H]2C[C@@H]1CN2,30.4
12,COc1ccc(C(=O)NS(=O)(=O)c2cccc(C#N)c2)cc1,66.2
13,CCN(CCn1cccn1)Cc1nc(-c2ccoc2)oc1C,-16.71
14,COCCN1CCC(NCc2c(F)cccc2F)C1 (stereo unspecified),28.54
15,O=C(N1CCCC1)N1C[C@@H]2CCNC[C@@H]21,32.05
16,COCc1nn(CC2CC2)c2c1CN(Cc1cccs1)CC2,51.26
17,CN(C)c1cc(C(=O)N2CCCCC2CNS(C)(=O)=O)ccn1 (stereo unspecified),53.11
18,Cn1ccnc1CC1CCCN(Cc2noc(C3CC3)n2)C1 (stereo unspecified),11.24
19,CCOc1ccc(CNC(=O)c2cnc(OC)nc2)cc1,58.98
20,Cc1nc(C)c(C(=O)N2CCc3nnc(C4CCCCN4C)n3CC2)s1 (stereo unspecified),26.44
21,CN(C)C(=O)N1CCC(C(=O)N2CCOC(CC3CCCCC3)C2)CC1 (stereo unspecified),54.77
22,Cc1nn(C2CCCCC2)c2nc(C(C)(C)CN3CCOCC3)[nH]c12,48.54
23,Cc1cc(C)c(CNC(=O)NCc2nnc3n2CCCC3)c(=O)[nH]1,-47.98
24,Cc1nccn1-c1ccccc1CNC(=O)c1cn(CCN)nn1,-27.6
25,O=C(c1ccc2[nH]ccc2c1)N1CC[C@@H]2CN(CC3CC3)CCO[C@@H]2C1,12.83
26,Cc1ccc(-n2nnc(C(=O)O)c2C)c(C)c1,-2.64

row,SMILES,INHIBITION [%]
1,CN(CCc1ccccn1)C(=O)c1cn2c(n1)CNCC2,25.55
2,CC(C)(CO)NCc1nn(Cc2ccccc2)nc1-c1ccccc1,-34.52
3,O=C(O)C1(n2ccc(-c3ccco3)n2)CCN(Cc2cccnc2)CC1,-30.35
4,CC(C)NC(=O)N1CCC2(CC1)[C@@H]1CN(C(=O)N(C)C)C[C@@H]1C(=O)N2C,24.36
5,Cc1ccccc1-n1cnc(Cl)c1CO,-40.04
6,C[C@@H]1C(=O)NC[C@H]2CN(Cc3ccsc3)C[C@H]21,-66
7,Cc1cnn(CC(C)NCC(=O)Nc2ccc(Cl)cn2)c1 (stereo unspecified),42.11
8,CC(=O)N(C)Cc1cccc(NC(=O)c2cnn(C)c2C)c1,-7.28
9,O=C(NCCN1CCOCC1)c1ccn(COc2ccc(F)cc2)n1,-10.62
10,CSCCC(=O)NS(=O)(=O)c1ccc2c(c1)OCCO2,-14.75
11,CC1(C)CN(C(=O)c2occc2COc2cccc(C#N)c2)CCO1,-0.41
12,Cc1ccc(CN[C@@H]2COC[C@H]2Cc2cc(C)no2)cc1,20.08
13,Cc1oc(C(=O)O)cc1S(=O)(=O)Nc1ccc(Cl)c(F)c1,56.67
14,Cc1noc(CC2CCN(C(=O)C(c3ccccc3C)N(C)C)CC2)n1 (stereo unspecified),37
15,CCC(=O)N1CCCC(C(=O)c2cnn(-c3ccc(F)cc3)c2N)C1 (stereo unspecified),-4.78
16,CCC[C@@H]1CN(Cc2cc3c(cc2OC)OCO3)C[C@H]1C(=O)O,-23.34
17,CCc1nc(CN(C(C)=O)C2CCN(CCc3cnn(C)c3)C2)no1 (stereo unspecified),-10.66
18,CN(Cc1nc(-c2ccco2)no1)C1CCCN(c2cccnn2)C1 (stereo unspecified),22.1
19,Cc1ccc(C(=O)NCc2ccc(N(C)C)cc2)cn1,8.73
20,O=C(CCNC(=O)c1ccc(Cl)cc1)NCc1nc(C2CC2)no1,60.34
21,Cc1cccc(NCc2ncc(C(C)(C)C)o2)c1,75.37
22,Cc1nn2cc(CCNC(=O)c3cc(C(C)C)nn3C)nc2s1,-8.8
23,Cc1c(C(=O)N2CCC2(C)C)nnn1-c1cccc2cccnc12,9.78
24,Cc1noc(C(C)Nc2ccc3c(c2)CCC3)n1 (stereo unspecified),-46.99
25,O=C(c1cncc(NCC2COc3ccccc3C2)n1)N1CCOCC1 (stereo unspecified),10.77
26,Cc1cccc(-c2ccc(C(=O)NCC3CCCO3)c(=O)[nH]2)c1 (stereo unspecified),57.77

row,SMILES,INHIBITION [%]
1,CCN(CC)C1(Cc2cc(-c3cccc(O)c3)on2)COC1,10.08
2,Cc1cc(CN(C)CCN(C)c2ccccc2)no1,7.62
3,Clc1ccccc1C1(c2ccnc(C3CCCC3)n2)CCNCC1,11.94
4,Cc1ccc2nc(CN3CCCC3c3cccnc3)cc(O)c2c1 (stereo unspecified),50.59
5,CS(=O)(=O)NCCCN1CCCC1c1ccsc1 (stereo unspecified),51.46
6,COCCNC(=O)[C@H]1C[C@@H]2CCN(c3nncs3)C[C@H]2O1,21.08
7,CN(C1CCN(c2ccccn2)CC1)S(=O)(=O)c1cccc(F)c1,15.38
8,CS(=O)(=O)c1cc(Cl)cnc1C1CCN(C(=O)C2CC2)CC1,-14.56
9,CCn1nc(C)c(NC(=O)CCn2ncc3cc(C)ccc32)c1C,24.79
10,CCN(Cc1ccoc1)C(=O)C1CCN(C(=O)OC(C)(C)C)C1 (stereo unspecified),30.25
11,Cc1cnn(CCNCc2c(C)nn(C)c2Cl)c1,56.15
12,O=C([C@H]1CCCN1)N1CC2(CCNCC2)c2cc(Cl)ccc21,0.57
13,Cn1ccnc1C(O)c1ccccc1N1CCN(Cc2ccsc2)CC1 (stereo unspecified),-16.2
14,Cc1nc(C)c(CNC(=O)N2CCc3ccccc3C2CO)s1 (stereo unspecified),5.98
15,CC(C)(C)c1cnc(CN2CCCCC2Cn2cccn2)o1 (stereo unspecified),-23.94
16,NCc1cn(CC2CCCN(C(=O)NCCc3ccc(F)cc3)C2)nn1 (stereo unspecified),62.51
17,CC(C)OC(=O)CNC(=O)Nc1ccc(-c2nc(C(C)C)no2)cc1,-13.72
18,O=C(NCc1ccccn1)[C@@H]1CCO[C@@H]2CCN(Cc3ccoc3)C[C@H]21,11.08
19,O=C(COC1CCCCC1)N1CCCC(n2ccnc2)C1 (stereo unspecified),-0.13
20,Cc1cc(N2CCN(C(=O)c3cnn(C(C)C)c3)CC2)cc(C)n1,44.95
21,COCc1ncn2c1CN(C(=O)c1cccc3cccnc13)CC2,29.3
22,Cc1nc(CN2C[C@H]3C[C@H](C(=O)NCC4CC4)N(C)[C@H]3C2)cs1,55.66
23,c1cncc(-c2nccc(CN3CCCC3)n2)c1,52.89
24,COCC(=O)N1CCCC1c1cc(Nc2nnc(C)s2)nc(C)n1 (stereo unspecified),10.43
25,COc1cn(-c2ccccc2)nc1C(=O)NCCCN1CCCC(C)C1 (stereo unspecified),20.11
26,CCN(C(=O)CN1CCC(c2n[nH]c(C3CC3)n2)CC1)C1CC1,38.67

row,SMILES,INHIBITION [%]
1,CN(Cc1ccn[nH]1)Cc1c[nH]nc1-c1ccc(F)cc1,-35.45
2,OC1(CN2CCC(Oc3cccnc3)CC2)CNCCOC1 (stereo unspecified),3.58
3,O=C(N1CCCC1)N1CCc2c(CNc3ncccn3)cncc2C1,34.98
4,CC(C(=O)Nc1cccc(C(F)(F)F)c1)N(C)CCN1CCOCC1 (stereo unspecified),-18.99
5,CCNc1ncc(C(=O)NCc2ccc3nsnc3c2)cn1,86.69
6,Cc1nccn1C1CCCN(C(=O)c2ccc3nncn3c2)C1 (stereo unspecified),47.87
7,CCSC1(CNc2ncc(Br)cn2)CCOCC1,13.53
8,Cc1nc(N2CCN(C(=O)C3CC3)CC2)c2c(n1)c(C)nn2C,51.57
9,Cc1occc1C(=O)N1CCC2(CC1)C(c1cnn(C)c1)CC(=O)N2C (stereo unspecified),-41.72
10,COc1cc(COCC2CCN(Cc3cccnc3)CC2)cc(OC)c1,20.76
11,O=C(CCCn1cncn1)N1CCCC1c1noc(C2CC2)n1 (stereo unspecified),8.65
12,CN(C)C(=O)c1nc2c(s1)CCCN2Cc1ccccc1,-4.2
13,CC(C)S(=O)(=O)N1CCN(C(=O)c2cnn(C)c2Cl)CC1,12.98
14,CN(CCc1cn[nH]c1)C(=O)C(c1ccc(F)cc1)N(C)C (stereo unspecified),38.67
15,O=C(Cn1ccc(C(=O)O)n1)Nc1c(Cl)cccc1Cl,25.07
16,COCCC(=O)N1CCCC1c1nccc(C)n1 (stereo unspecified),-17.21
17,CCCn1cc(C(=O)NC(C)c2c(C)nn(CC)c2C)c(C)n1 (stereo unspecified),51.19
18,O=C(COCc1nc(-c2ccncc2)no1)N1CCCCC1,27.89
19,O=C(NC1CC1)[C@H]1C[C@H]2OCC[C@H]2N(CC2CC2)C1,28.49
20,O=C(c1ncccn1)N1C[C@@H]2CN(Cc3cccnc3)CCO[C@@H]2C1,22.62
21,O=C(c1ccc(-n2cccn2)nc1)N1CCCC(n2cccn2)C1 (stereo unspecified),-9.61
22,COCC1CCN(c2ccnc3ccsc23)C1 (stereo unspecified),15.84
23,CS(=O)(=O)c1nccn1Cc1ccc(F)cc1Cl,29.43
